Laboratory results published in PubChem BioAssay.
Active and inactive are the calls of the source.

Legend:
[1] = binders of probe aFSTL3 on microarray, primary screen, stem cell growth factor project, biochemical, small-molecule microarray, fluorescence 635/667 (AID 1064); details: higher = more signal;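 further: measures binding of the biotinylated anti-FSTL3 antibody to printed compounds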
[2] = binders from COS7 lysate, DM2A8 probe, primary screen, torsin A project, cell lysate, small-molecule microarray, fluorescence 635/667 (AID 1065); details: higher = more signal, COS7 lysate expressing mutant human TOR1A
[3] = binders of probe aFGF2 on microarray, primary screen, stem cell growth factor project, biochemical, small-molecule microarray, fluorescence 635/667 (AID 1067); details: higher = more signal;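 further: measures binding of biotinylated aFGF2 protein to printed compounds on slides; z-score merges feature fluorescence and signal-to-noise across triplicate slides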
[4] = binders of probe aFGF10 on microarray, primary screen, stem cell growth factor project, biochemical, small-molecule microarray, fluorescence 635/667 (AID 1071); details: higher = more signal;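 further: score merges 667 nm spot intensity and signal to noise from triplicate slides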
[5] = molecular target: Neurogenic locus notch homolog protein 2 (Homo sapiens) (UniProt Q04721); assay: Notch2 binders on small-molecule microarrays, primary screen, biochemical, small-molecule microarray, 635 nm fluorescence, stem cell growth factors (AID 1073); details: Notch2 binding, higher = more signal
[6] = molecular target: Pro-neuregulin-1, membrane-bound isoform (Homo sapiens) (UniProt Q02297); assay: NRG1 binders on small-molecule microarrays, primary screen, psychiatric disease protein project, biochemical, small-molecule microarray, fluorescence 635/667 (AID 1075); details: NRG1 binding, 635 nm fluorescence, higher = more signal;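 further: score combines 667 nm spot fluorescence with signal to noise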
[7] = tested on: Neuregulin-1 EGF-like domain; assay: binders of neuregulin-1 EGF-like domain, primary screen, biochemical, small-molecule microarray, 635 nm fluorescence (AID 1081); details: small-molecule microarray binding, higher = more signal;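 further: binding of the protein to compounds printed on small-molecule microarray slides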
[8] = FRG1 promoter luciferase signal modulators, primary screen, FRG1 inhibition for FSHD, cell-based, C2C12 myotubes, firefly/Renilla luciferase, luminescence (AID 1084); details: higher = more signal, called active from +8 up or from −8 down
[9] = binders of probe aFST on microarray, primary screen, stem cell growth factor project, biochemical, small-molecule microarray, fluorescence 635/667 (AID 1086); details: higher = more signal;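 further: score merges 667 nm fluorescence with signal-to-noise of each printed compound spot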
[10] = binders of probe aHhip on microarray, primary screen, stem cell growth factor project, biochemical, small-molecule microarray, fluorescence 635/667 (AID 1087); details: higher = more signal;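 further: score merges spot fluorescence at 667nm with spot signal to noise ratio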
[11] = tested on: PRMT1 (protein arginine N-methyltransferase 1); assay: PRMT1 binders on small-molecule microarrays, primary screen, biochemical, small-molecule microarray, 635 nm fluorescence (AID 1088); details: small-molecule microarray binding, higher = more signal;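 further: binding of Prmt1 protein to compounds spotted on small-molecule microarray slides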
[12] = yeast growth modulation, basal conditions, primary screen, YJM789 clinical isolate, OD600, 24 h (AID 1089);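 further: growth of clinical yeast isolate S. cerevisiae YJM 789 seeded 1000 cells per well; test concentration not given here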; details: S. cerevisiae YJM789 growth, higher = more signal, called active from +8 up or from −8 down
[13] = fission yeast growth modulation, primary screen, strain 972, OD600, 24 h, no modulator (AID 1090);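 further: basal condition with compound alone and no growth modifier present; test concentration not given here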; details: S. pombe 972 growth, higher = more signal, called active from +8 up or from −8 down
[14] = S. cerevisiae growth modulation with rapamycin, primary screen, strain BY4716, OD600, 96 h (AID 1091); details: higher = more signal, called active from +8 up or from −8 down; further: test concentration not given here
[15] = molecular target: Torsin-1A-interacting protein 2 (Homo sapiens) (UniProt Q8NFQ8); assay: LULL1 binders on small-molecule microarray, primary screen, cell lysate, human LULL1 lysate, 635/667 nm fluorescence (AID 1092); details: hLULL1 lysate binding, 635 nm fluorescence, higher = more signal;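 further: probe is lysate of COS7 cells overexpressing human LULL1; score merges per-feature 667 nm fluorescence with signal-to-noise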
[16] = E. coli growth modulation, two-sided OD650, primary screen, E. coli filamentation project, strain DRC41, 24 h (AID 1093); details: OD650, 24 h, higher = more signal, called active from +8 up or from −8 down;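 further: MC1000 strain lacking acrAB efflux and sulA so SOS filamentation is blocked; test concentration not given here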
[17] = small-molecule microarray binders of probe aLefty2, primary screen, biochemical, biotinylated probe, 635/667 nm fluorescence (AID 1094); details: higher = more signal;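 further: score merges spot fluorescence near 667 nm with spot signal-to-noise ratio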
[18] = tested on: Noggin (protein binding on small-molecule microarray); assay: Noggin binders on small-molecule microarray, primary screen, biochemical, 635/667 nm fluorescence (AID 1095); details: 635 nm fluorescence, higher = more signal;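 further: score merges 667 nm feature fluorescence with signal to noise over triplicate slides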
[19] = molecular target: Neurogenic locus notch homolog protein 3 (Homo sapiens) (UniProt Q9UM47); assay: NOTCH3 binders on small-molecule microarray, primary screen, biochemical, 635/667 nm fluorescence (AID 1096); details: NOTCH3 binding, 635 nm fluorescence, higher = more signal
[20] = small-molecule microarray binders of probe aEGFR, primary screen, biochemical, biotinylated probe, 635/667 nm fluorescence (AID 1097); details: higher = more signal;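 further: probe is a biotinylated anti-EGFR antibody binding compounds printed on slides; score combines fluorescence near 667 nm and signal to noise of each spot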

Neurogenic locus notch homolog protein 3 (Homo sapiens), sequence (Q9UM47 whole entry, looked up): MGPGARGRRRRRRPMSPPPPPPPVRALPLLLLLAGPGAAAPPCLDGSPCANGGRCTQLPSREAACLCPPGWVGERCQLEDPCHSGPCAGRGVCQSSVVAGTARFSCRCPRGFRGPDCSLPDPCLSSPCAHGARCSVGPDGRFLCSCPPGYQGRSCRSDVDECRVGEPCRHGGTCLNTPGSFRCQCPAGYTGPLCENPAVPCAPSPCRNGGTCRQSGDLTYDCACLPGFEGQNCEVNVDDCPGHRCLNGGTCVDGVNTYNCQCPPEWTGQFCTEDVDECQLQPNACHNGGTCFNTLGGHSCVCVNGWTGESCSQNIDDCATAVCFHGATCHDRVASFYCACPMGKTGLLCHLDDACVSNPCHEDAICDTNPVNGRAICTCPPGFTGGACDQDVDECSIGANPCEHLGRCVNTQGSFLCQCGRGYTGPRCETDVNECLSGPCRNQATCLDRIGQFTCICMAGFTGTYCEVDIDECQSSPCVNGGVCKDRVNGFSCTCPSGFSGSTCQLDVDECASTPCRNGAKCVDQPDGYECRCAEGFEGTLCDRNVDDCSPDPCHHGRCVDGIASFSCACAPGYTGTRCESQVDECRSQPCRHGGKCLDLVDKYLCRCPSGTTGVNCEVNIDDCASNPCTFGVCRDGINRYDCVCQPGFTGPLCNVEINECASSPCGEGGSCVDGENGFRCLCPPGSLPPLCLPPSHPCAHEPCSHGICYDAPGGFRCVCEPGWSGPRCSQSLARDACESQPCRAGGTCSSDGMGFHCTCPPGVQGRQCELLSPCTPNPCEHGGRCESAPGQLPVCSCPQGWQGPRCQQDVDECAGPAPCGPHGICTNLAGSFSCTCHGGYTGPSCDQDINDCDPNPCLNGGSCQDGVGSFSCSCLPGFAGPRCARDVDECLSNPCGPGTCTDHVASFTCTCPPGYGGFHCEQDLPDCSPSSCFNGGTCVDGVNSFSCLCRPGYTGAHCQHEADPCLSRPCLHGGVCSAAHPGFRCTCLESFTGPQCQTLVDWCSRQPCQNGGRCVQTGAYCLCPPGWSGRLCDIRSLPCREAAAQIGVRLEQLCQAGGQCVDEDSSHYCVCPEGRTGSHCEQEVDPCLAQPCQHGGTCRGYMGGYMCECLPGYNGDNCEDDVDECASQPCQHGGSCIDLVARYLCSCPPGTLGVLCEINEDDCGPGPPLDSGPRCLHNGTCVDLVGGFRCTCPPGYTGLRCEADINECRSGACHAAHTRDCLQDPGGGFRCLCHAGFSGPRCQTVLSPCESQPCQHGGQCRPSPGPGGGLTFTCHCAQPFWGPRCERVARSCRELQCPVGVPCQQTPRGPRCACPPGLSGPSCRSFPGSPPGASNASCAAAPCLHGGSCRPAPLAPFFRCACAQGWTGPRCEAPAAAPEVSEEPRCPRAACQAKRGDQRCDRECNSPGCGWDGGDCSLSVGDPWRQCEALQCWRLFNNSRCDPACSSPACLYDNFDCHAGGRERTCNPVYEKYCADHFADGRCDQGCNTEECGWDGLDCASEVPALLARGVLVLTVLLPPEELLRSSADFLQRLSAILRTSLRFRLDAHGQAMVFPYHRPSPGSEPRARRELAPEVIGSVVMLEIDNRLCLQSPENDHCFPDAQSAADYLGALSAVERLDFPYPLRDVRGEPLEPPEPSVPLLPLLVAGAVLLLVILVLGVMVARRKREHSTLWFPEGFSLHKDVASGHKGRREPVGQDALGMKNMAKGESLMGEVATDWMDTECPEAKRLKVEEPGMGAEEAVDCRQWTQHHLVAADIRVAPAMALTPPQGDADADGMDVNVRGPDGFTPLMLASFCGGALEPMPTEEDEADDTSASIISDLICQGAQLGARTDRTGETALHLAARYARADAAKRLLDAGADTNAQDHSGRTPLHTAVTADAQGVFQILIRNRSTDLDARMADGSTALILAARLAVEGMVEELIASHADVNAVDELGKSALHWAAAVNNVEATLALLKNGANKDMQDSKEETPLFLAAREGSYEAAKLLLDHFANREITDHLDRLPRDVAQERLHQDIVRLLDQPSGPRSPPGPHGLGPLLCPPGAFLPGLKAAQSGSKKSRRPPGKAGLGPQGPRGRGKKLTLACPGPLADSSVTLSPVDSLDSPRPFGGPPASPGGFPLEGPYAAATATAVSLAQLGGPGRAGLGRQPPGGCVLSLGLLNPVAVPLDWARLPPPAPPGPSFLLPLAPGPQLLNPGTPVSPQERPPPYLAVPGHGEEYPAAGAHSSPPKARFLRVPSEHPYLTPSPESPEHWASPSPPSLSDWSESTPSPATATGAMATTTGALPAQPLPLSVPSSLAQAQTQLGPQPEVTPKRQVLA
Neurogenic locus notch homolog protein 2 (Homo sapiens), sequence (Q04721 whole entry, looked up, canonical isoform): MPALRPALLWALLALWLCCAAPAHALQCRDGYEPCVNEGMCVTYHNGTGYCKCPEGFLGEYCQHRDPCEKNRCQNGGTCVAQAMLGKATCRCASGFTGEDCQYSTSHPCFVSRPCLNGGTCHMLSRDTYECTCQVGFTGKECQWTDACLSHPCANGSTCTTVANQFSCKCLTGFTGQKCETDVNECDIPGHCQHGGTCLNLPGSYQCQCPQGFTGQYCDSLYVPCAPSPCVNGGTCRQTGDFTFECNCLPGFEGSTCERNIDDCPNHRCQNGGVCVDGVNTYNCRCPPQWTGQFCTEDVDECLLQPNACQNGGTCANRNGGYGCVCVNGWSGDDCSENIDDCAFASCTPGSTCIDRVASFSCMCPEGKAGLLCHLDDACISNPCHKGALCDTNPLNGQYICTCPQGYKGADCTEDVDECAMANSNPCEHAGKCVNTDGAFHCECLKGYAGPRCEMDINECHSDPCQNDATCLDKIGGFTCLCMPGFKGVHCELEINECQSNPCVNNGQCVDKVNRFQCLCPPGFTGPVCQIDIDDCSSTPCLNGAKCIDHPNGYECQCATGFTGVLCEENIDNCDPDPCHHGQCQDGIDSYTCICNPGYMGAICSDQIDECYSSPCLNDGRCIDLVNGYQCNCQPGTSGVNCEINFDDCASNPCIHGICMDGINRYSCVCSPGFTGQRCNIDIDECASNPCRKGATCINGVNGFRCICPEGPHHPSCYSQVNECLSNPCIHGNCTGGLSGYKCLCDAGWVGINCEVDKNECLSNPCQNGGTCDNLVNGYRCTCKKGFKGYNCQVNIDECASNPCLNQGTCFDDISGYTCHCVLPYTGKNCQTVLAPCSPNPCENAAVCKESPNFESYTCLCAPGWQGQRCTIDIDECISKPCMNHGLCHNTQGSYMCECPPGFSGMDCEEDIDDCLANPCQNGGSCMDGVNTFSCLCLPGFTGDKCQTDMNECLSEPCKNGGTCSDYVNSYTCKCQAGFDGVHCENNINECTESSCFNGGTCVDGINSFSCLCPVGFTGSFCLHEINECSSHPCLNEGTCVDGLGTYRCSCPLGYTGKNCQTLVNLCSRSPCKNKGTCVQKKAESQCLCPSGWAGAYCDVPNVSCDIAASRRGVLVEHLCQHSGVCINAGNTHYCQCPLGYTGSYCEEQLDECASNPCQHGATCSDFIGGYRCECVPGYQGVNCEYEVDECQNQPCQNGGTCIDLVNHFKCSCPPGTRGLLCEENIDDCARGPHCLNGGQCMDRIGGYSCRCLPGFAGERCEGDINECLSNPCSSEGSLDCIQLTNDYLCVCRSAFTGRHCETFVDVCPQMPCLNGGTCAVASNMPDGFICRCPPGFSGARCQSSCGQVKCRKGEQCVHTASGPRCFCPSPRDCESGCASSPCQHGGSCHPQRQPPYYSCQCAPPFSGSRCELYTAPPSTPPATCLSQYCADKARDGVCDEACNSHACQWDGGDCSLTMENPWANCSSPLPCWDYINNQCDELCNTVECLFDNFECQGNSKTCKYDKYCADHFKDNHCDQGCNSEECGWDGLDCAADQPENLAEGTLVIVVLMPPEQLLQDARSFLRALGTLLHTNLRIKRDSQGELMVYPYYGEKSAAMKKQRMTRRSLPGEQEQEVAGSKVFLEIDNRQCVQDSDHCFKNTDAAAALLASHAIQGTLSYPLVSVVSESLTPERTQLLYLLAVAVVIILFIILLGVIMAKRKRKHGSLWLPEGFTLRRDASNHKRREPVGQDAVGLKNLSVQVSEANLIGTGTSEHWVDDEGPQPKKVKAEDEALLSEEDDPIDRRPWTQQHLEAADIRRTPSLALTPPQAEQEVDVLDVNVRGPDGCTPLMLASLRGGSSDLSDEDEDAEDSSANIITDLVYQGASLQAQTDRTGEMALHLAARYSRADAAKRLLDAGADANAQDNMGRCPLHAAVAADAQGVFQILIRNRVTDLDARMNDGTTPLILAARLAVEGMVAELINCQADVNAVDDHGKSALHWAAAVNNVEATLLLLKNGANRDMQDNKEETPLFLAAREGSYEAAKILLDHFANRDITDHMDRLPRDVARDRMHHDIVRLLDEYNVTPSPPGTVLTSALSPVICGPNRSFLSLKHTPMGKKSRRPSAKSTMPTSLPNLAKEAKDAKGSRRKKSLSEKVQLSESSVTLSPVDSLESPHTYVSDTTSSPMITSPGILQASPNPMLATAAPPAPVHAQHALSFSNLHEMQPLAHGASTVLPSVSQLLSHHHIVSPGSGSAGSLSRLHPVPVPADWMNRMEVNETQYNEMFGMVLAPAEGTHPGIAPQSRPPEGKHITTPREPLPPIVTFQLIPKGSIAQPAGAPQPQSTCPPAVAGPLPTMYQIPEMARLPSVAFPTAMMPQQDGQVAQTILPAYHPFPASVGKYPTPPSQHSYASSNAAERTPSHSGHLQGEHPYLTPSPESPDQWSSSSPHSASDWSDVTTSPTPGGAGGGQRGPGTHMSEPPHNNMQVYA

| Structure (SMILES) | composite z-score [1] | composite z-score [2] | composite z-score [3] | composite z-score [4] | composite z-score [5] | composite z-score [6] | composite z-score [7] | z-score [8] | composite z-score [9] | composite z-score [10] | composite z-score [11] | z-score [12] | z-score [13] | z-score [14] | composite z-score [15] | z-score [16] | composite z-score [17] | composite z-score [18] | composite z-score [19] | composite z-score [20] |
| --- | --- | --- | --- | --- | --- | --- | --- | --- | --- | --- | --- | --- | --- | --- | --- | --- | --- | --- | --- | --- |
| COC(=O)CC=C[C@@H](C)[C@@H](C=NOC(C)CN1CCCc2nc(C)c(C)cc21)NS(=O)(=O)c1ccc(C)cc1 (stereo not given in full) | -0.0882 | 0.296 | -0.0202 | 0.469 | 0.699 | 0.257 | 0.665 | 0.562 (inactive) | 0.316 | 0.809 | 1.3 | 0.207 (inactive) | 0.12 (inactive) | -0.0152 (inactive) | 1.05 | 0.644 (inactive) | 0.156 | 0.629 | 0.812 | -0.0158 |
| CC(=O)OC[C@H]1O[C@H](CC=NOC[C@@H](O)[C@H]2O[C@@H]3OC(C)(C)O[C@@H]3[C@H]2O)C=C[C@@H]1OC(C)=O | -0.373 | -0.487 | 0.138 | 0.416 | 1.04 | 0.758 | 1.13 | -0.008 (inactive) | 0.265 | -0.0844 | 0.739 | 0.561 (inactive) | 1.09 (inactive) | 0.541 (inactive) | 2.25 | 0.72 (inactive) | -0.0708 | 0.441 | 0.492 | -0.0035 |
| CCOC(=O)[C@H](CC(C)C)NC(=O)CCC1CC(OC(=O)NCc2ccc3c(c2)OCO3)CC2(CCCC(COC(=O)NCCc3ccc(Cl)cc3)O2)O1 (stereo not given in full) | -0.549 | -0.08 | -0.129 | 0.744 | 0.331 | 1.1 | 0.993 | 0.924 (inactive) | -0.0845 | -0.0237 | 1.3 | -1.06 (inactive) | -0.571 (inactive) | -1.81 (inactive) | 1.39 | 0.544 (inactive) | -0.0615 | 0.553 | 0.951 | 0.065 |
| CCN1C(=O)[C@H]2[C@H]3[C@H](O)[C@H](O)CC(=NO[C@H](C)c4cn([C@H](CO)Cc5ccccc5)nn4)[C@@H]3CC[C@H]2C1=O | -0.907 | 0.0378 | -0.116 | 1.08 | 1.01 | 0.782 | 0.934 | 0.804 (inactive) | 0.606 | -0.344 | 1.4 | -0.444 (inactive) | 0.121 (inactive) | -0.371 (inactive) | 1.59 | 0.607 (inactive) | -0.207 | 0.496 | 0.89 | -0.0132 |
| COc1ccc(O[C@H]2C=C[C@@H](c3ccccc3)O[C@@H]2CO)cc1 | -0.176 | -0.15 | -0.121 | 0.291 | -0.359 | -0.224 | -0.134 | 0.403 (inactive) | -0.221 | 0.0458 | 0.018 | 0.711 (inactive) | -1.27 (inactive) | -1.02 (inactive) | 0.0141 | 0.299 (inactive) | -0.0603 | 0.14 | 0.0607 | -0.0146 |
